Results from ChEMBL document CHEMBL3988442, “University of Dundee, Small-Polar-MMV Screening Library” (2021).

target: AMP-activated protein kinase, AMPK (Homo sapiens) (UniProt P54646+O43741+P54619+Q9UGJ0+Q9Y478+Q13131+Q9UGI9); assay: AMP-dependent Kinase enzyme assay. An in vitro enzyme assay that detects ADP turnover that is directly proportional to AMPK activity. This uses naive AMPK that is activated during the assay with MK-8722; type: functional; set-up: scale not given: direction of the effect not stated beside the values; conditions: 30 µM

Compound | Percent Effect [%]
CCc1nnc2n1CCN(C(=O)c1csc(-c3cnn(C)c3)n1)C2 | -3.73
Cn1ncc2c1CCCC2NCc1cc(Br)cs1 (stereo unspecified) | 0.777
CCC(C)c1noc(C2CCN(C(=O)c3cccs3)CC2)n1 (stereo unspecified) | 1.18
CCn1cnnc1CNC(=O)NC(C)C(C)C (stereo unspecified) | 3.19
O=C(CC1CCCC1)N1CCCC(c2n[nH]c3nccnc23)C1 (stereo unspecified) | 20.4
Fc1ccc2[nH]c(C3CCCN3CCc3ccccn3)nc2c1 (stereo unspecified) | -4.31

target: Sialic acid-binding Ig-like lectin 9 (Homo sapiens) (UniProt Q9Y336); assay: Hs-Siglec9 ALPHAscreen SOP 20170721; set-up: scale not given: direction of the effect not stated beside the values; conditions: 10 µM
Sequence (Q9Y336 whole entry): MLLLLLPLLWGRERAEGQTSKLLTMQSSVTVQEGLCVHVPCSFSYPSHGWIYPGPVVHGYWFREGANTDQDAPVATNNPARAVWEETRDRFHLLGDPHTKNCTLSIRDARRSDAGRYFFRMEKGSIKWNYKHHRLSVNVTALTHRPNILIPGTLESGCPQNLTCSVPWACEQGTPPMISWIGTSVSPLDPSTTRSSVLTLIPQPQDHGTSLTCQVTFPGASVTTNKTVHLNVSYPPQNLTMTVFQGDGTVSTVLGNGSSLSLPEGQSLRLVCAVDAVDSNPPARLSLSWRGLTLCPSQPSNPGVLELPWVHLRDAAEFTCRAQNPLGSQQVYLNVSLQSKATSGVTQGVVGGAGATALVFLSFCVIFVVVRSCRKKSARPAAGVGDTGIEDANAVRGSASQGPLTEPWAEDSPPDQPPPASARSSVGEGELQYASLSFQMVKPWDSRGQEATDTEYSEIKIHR

Compound | Percent Effect [%]
CC(C)COC(C)C(=O)NCc1ccc(OC(C)C)nc1 (stereo unspecified) | 1.85
CCc1n[nH]c(C2CN(CCc3cccs3)CCO2)n1 (stereo unspecified) | -6.28
CC(=O)N1CCCC(c2ccc(Nc3nc(C)cc(C)n3)cn2)C1 (stereo unspecified) | 0.842
CN(CC1(O)CCCN(CCC2CCCCC2)C1=O)C1CCOCC1 (stereo unspecified) | 15.6
Cc1noc(C2CCC3(CCN(C(=O)c4c(C)noc4C)CC3)O2)n1 (stereo unspecified) | 17.5
COc1ncccc1NC(=O)N1CCC(CNC(C)=O)CC1 | 4.72
CN1CCN(CCCNC(=O)c2cc(Cl)c3c(c2)OCO3)CC1 | 9.36
O=C(NS(=O)(=O)c1ccc2c(c1)OCCO2)c1ccc(Br)cc1F | 1.7
CCN1CCC(CNC(=O)C2(c3cccc(C)c3)CC2)C1 (stereo unspecified) | 2.04
CC(C)N(C)Cc1cnc2n1CCN(CCc1ccccc1)C2 | -2.38
CNc1nc2c(c(C(=O)N3CCCC3)n1)CN(Cc1nccn1C)CC2 | 7.16
Cc1ccc(-n2nnc(CC(=O)N3CCSCC3)c2C)cc1 | 11.8
Cc1nc(CN2CCCC(N(C)Cc3nnsc3Cl)C2)no1 (stereo unspecified) | -5.57
Cc1nc(-c2ccccc2)sc1C(=O)NCCNc1ncccn1 | -0.445
Cc1cc(=O)n(CC(=O)NCCC(C)C)c(-c2cccc(Cl)c2)n1 | 10.7
CCn1ccnc1CN(C)C1CCCN(CCc2ccccc2)C1 (stereo unspecified) | 4.16
CCN1CCN(c2ncc(-c3cc(C)no3)c(-c3ccoc3C)n2)CC1 | 3.93
COc1ccccc1CC(=O)N1CCC(NCc2c[nH]nc2C)CC1 | -8.2
CN(Cc1cccc(F)c1)C1CCN(CCc2ccccn2)CC1 | -1.38
CC(C)c1nc2n(n1)CC(NCc1nc(-c3cccnc3)no1)CC2 (stereo unspecified) | -12.6

Compound | Percent Effect [%]
CCc1noc(C(C)N2CCN(Cc3nc(C)c(C)o3)CC2)n1 (stereo unspecified) | 1.87
CCn1cnnc1C1CCN(C(=O)c2cnc3ccccc3n2)CC1 | 3.25
CN(CC(=O)NCc1ccccn1)CC1CCCN1c1cccnn1 (stereo unspecified) | -0.887
CC(C)(NCC(=O)NCCC#N)c1ccc2c(c1)OCCO2 | 1.26
Cc1ccc(NC2CCN(C(=O)c3cccc(F)c3F)CC2)nn1 | 4.94
Clc1ccccc1C1(c2ccnc(-c3ncccn3)n2)CCNCC1 | 8.56
O=C1CC(c2ccncc2)c2c(c(C(=O)O)cn2-c2ccc(F)cc2)N1 (stereo unspecified) | -1.44
O=C(NCCC(=O)N1CCCc2ccccc21)c1c(O)cc(F)cc1F | 9.22
CNC(=O)N1C[C@H]2CC[C@@]3(N=C(c4ccccc4)NC3=O)[C@H]2C1 | 7.17
Cc1cc(CN(C)C2CCCN(Cc3noc(C4CC4)n3)C2)no1 (stereo unspecified) | -8.06
C=C1c2ccccc2C(=O)N1CCC(=O)N1CCNC(=O)C1 | 3.39
CCOC(=O)CCNC(=O)N1CCN(c2nc3ccccc3n2C)CC1 | 4.46
CNc1cc(N2CCCC2CNCc2c[nH]nc2C(C)(C)C)ncn1 (stereo unspecified) | -4.25
COCC1c2c(cnn2CC2CC2)CCN1Cc1nccs1 (stereo unspecified) | 5.98
CCc1nnc2n1CCN(C(=O)c1csc(-c3cnn(C)c3)n1)C2 | 15.8
Cn1ncc2c1CCCC2NCc1cc(Br)cs1 (stereo unspecified) | -1.41
CCC(C)c1noc(C2CCN(C(=O)c3cccs3)CC2)n1 (stereo unspecified) | 3.86
CCn1cnnc1CNC(=O)NC(C)C(C)C (stereo unspecified) | 7.03
O=C(CC1CCCC1)N1CCCC(c2n[nH]c3nccnc23)C1 (stereo unspecified) | 3.58
Fc1ccc2[nH]c(C3CCCN3CCc3ccccn3)nc2c1 (stereo unspecified) | 9.65
